The supplement of paper PMC10849652
The full data set covers some 7,900 targets. This sample favours those with a hit. About 0.6% of all pairs of compound and target were hits. Values without a mark were called inactive.

Legend:
Assay in all cases: log2 fold change, soluble protein after heating vs DMSO (PISA); higher = thermal stabilisation; K562 cells, 10 uM, 30 min; active = over 0.2 and 3.5 SD of the protein, either way, in both replicates (recomputed)
erlotinib = compound: C#Cc1cccc(Nc2ncnc3cc(OCCOC)c(OCCOC)cc23)c1 [erlotinib]
Procedure, shortened: (§1)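 K562 cells at 2×10^6 cells/mL were treated with 10 μM compound for 30 min. Aliquots were heated for 3 min across 48°C-58°C, pooled, and extracted in PBS with 0.5% NP-40 at 4°C; soluble protein was the supernatant after 21,000xg for 90 min. Soluble protein was quantified by TMTpro 16plex LC-MS/MS with channel sums equalised, and reported as log2 fold change in thermal stability against DMSO controls, with values from duplicates.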

[1] = compound: C/C(=N\NC(=O)C1=CC(=CC=C1)S(=O)(=O)N2CCOCC2)/C3=C(C=CC(=C3)Cl)O
Procedure, shortened: as §1

[2] = compound: C1=CC(=C(C=C1Cl)C2=NC3=NC=CN=C3C(=N2)NC4=CC=NC=C4)F
Procedure, shortened: as §1

[3] = compound: C1=CC(=CC=C1C2=NC3=C(N2)C=C(C=C3)C(=O)N)OC4=CC=C(C=C4)Cl
Procedure, shortened: as §1

[4] = compound: C1=CC2=C(C=CC(=C2)/C=C\3/C(=O)NC(=NCC4=CC=CS4)S3)N=C1
Procedure, shortened: as §1

[5] = compound: C1=CC2=NC=CN=C2C=C1/C=C/3\C(=O)NC(=O)S3
Procedure, shortened: as §1

[6] = compound: C1=CC=C(C=C1)C2=NC(=C(N2)C3=CC=NC=C3)C4=CC(=C(C=C4)Cl)O
Procedure, shortened: as §1

[7] = compound: C1=CC=C2C(=C1)C3=NNC4=CC=CC(=C43)C2=O
Procedure, shortened: as §1

[8] = compound: C1CCN(C1)C(=O)NC2=CC=CC(=C2)NC3=NC=C(C(=N3)NCCC4=CN=CN4)Br
Procedure, shortened: as §1

[9] = compound: C1CN(CCC1(CC2=CC=C(C=C2)Cl)N)C3=NC=NC4=C3C=CN4
Procedure, shortened: as §1

Sequence of UniProt P35227 (P35227 whole entry, looked up): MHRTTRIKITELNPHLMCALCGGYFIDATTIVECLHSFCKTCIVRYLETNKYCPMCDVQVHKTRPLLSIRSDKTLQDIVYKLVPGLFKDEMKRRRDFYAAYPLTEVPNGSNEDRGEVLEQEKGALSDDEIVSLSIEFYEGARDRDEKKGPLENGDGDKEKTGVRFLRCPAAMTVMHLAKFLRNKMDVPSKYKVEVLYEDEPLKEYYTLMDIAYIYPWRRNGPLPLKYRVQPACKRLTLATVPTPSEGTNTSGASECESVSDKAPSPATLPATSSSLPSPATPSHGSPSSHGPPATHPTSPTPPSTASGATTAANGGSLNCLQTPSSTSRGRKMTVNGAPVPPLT
Sequence of UniProt Q16513 (Q16513 whole entry, looked up): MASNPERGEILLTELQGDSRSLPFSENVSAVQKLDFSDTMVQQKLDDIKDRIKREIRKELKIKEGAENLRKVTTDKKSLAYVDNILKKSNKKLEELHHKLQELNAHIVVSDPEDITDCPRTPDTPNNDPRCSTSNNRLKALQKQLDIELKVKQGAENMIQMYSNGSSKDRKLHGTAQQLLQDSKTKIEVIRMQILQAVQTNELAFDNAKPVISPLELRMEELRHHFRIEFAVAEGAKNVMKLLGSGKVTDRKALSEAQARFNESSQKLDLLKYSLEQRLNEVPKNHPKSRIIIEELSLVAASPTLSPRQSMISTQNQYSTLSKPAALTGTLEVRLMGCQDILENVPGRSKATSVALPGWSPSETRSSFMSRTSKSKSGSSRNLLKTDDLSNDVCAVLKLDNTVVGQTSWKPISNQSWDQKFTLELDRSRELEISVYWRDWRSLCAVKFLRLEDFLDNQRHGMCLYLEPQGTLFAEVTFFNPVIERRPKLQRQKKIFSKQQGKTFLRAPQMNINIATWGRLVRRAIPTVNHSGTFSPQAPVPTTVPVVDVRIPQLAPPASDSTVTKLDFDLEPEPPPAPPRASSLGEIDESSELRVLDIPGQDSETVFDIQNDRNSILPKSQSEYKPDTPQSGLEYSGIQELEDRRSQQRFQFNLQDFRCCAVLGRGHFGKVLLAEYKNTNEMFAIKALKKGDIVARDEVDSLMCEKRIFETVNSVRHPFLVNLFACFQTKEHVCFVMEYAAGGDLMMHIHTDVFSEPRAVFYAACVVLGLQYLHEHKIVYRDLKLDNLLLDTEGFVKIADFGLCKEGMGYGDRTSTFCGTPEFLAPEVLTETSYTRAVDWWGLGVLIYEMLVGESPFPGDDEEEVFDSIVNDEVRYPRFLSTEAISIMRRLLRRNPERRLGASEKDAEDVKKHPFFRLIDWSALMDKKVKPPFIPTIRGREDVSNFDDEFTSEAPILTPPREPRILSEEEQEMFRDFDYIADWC
Sequence of UniProt P29590 (P29590 whole entry, looked up): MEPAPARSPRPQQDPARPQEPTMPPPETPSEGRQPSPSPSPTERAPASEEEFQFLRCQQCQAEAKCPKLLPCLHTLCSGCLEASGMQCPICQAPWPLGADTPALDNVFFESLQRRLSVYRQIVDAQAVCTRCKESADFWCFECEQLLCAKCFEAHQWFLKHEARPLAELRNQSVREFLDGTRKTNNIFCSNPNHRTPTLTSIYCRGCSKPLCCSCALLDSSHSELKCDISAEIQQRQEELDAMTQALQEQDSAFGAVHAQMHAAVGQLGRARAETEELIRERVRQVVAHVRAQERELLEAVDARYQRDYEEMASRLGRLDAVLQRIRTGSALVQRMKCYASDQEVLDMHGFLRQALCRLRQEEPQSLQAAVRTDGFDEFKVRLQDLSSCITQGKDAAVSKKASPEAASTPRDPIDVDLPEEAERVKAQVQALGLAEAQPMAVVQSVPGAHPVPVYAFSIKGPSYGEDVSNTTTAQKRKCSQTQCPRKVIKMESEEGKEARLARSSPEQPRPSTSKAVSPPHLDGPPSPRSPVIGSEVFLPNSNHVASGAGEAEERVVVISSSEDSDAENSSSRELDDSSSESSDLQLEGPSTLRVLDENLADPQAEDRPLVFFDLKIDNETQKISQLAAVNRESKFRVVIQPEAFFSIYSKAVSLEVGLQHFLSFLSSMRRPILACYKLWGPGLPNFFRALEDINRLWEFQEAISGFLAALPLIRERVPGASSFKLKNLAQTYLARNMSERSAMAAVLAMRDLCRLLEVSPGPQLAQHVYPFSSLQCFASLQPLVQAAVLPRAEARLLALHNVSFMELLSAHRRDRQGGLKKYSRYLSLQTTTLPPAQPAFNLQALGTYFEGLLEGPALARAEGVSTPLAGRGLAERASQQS
Sequence of UniProt Q86T03 (Q86T03 whole entry, looked up): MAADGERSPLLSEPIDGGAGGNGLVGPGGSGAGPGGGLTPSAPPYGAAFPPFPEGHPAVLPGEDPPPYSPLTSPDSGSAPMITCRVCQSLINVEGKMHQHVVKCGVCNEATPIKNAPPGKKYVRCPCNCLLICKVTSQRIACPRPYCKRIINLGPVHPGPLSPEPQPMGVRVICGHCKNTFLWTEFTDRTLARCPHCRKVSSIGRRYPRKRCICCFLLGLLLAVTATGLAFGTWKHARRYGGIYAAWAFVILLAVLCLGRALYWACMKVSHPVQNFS
Sequence of UniProt O00408 (O00408 whole entry, looked up): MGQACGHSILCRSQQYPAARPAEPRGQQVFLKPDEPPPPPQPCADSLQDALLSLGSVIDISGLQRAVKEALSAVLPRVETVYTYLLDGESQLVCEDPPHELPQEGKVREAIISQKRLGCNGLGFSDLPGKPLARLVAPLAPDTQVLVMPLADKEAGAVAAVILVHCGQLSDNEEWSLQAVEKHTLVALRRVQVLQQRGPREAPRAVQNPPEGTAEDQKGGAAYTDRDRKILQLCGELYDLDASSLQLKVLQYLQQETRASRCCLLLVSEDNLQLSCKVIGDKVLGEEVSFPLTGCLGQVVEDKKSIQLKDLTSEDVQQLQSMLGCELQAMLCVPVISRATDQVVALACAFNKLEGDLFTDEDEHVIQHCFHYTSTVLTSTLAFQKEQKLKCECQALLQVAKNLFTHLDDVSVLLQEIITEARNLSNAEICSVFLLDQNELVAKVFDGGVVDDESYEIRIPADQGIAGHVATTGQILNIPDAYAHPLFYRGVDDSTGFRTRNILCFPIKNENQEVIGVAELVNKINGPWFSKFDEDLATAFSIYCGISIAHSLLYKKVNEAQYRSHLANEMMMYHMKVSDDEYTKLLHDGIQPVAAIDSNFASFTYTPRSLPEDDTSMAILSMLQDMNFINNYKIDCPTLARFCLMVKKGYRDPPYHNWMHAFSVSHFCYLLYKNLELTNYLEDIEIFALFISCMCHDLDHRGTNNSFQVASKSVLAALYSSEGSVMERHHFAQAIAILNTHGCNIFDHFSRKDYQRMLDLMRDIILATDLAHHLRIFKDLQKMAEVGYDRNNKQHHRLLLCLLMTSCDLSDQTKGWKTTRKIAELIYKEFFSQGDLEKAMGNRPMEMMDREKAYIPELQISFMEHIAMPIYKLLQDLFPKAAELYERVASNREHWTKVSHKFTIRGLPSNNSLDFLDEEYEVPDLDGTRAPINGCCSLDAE
Sequence of UniProt P11216 (P11216 whole entry, looked up): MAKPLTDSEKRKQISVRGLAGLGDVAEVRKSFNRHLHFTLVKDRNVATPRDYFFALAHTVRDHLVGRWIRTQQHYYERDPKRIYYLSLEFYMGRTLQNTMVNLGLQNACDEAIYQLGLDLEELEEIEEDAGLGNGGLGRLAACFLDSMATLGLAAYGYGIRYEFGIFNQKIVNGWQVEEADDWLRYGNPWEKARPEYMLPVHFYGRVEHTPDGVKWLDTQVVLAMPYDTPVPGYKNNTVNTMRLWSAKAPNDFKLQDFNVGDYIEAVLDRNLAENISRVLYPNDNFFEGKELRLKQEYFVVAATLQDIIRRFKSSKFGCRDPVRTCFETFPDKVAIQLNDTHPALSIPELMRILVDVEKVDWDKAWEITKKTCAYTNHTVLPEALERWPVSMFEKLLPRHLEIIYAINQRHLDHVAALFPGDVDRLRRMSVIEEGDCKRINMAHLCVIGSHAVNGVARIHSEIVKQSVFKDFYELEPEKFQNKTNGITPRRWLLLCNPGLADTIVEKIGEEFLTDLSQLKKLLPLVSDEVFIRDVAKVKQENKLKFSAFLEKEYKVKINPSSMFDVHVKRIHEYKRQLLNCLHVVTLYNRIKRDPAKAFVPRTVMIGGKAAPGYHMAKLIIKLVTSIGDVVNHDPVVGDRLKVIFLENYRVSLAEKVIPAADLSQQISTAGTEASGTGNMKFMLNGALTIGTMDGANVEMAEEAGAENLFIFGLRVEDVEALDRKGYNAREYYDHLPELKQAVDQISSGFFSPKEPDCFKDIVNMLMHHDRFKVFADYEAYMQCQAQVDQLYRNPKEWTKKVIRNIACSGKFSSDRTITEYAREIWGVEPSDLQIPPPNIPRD
Sequence of UniProt Q92968 (Q92968 whole entry, looked up): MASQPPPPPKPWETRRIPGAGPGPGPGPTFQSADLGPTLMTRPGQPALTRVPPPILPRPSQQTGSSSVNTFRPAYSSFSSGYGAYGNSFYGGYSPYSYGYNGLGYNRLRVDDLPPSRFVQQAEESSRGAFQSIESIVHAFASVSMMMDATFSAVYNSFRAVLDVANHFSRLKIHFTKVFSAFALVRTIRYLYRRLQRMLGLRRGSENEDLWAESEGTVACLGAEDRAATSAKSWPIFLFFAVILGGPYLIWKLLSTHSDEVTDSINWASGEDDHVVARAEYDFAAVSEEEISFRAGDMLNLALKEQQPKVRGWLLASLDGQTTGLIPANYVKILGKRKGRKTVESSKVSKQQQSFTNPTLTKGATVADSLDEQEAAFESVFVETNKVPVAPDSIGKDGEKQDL
Sequence of UniProt Q8NAV1 (Q8NAV1 whole entry, looked up): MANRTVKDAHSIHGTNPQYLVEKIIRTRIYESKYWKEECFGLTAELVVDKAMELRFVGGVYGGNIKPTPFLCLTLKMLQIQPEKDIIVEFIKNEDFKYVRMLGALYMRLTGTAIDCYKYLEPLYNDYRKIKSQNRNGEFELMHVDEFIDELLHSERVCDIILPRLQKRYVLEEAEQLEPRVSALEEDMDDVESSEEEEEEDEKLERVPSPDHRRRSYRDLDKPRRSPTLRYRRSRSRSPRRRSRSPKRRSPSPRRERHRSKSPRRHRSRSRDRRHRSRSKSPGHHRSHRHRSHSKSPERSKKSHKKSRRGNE

Target | log2 fold change (erlotinib) | log2 fold change [1] | log2 fold change [2] | log2 fold change [3] | log2 fold change [4] | log2 fold change [5] | log2 fold change [6] | log2 fold change [7] | log2 fold change [8] | log2 fold change [9]
PRKCD (UniProt Q05655) | -0.01 | 0.004 | 0.028 | 0.065 | 0.016 | 0.044 | -0.006 | -0.008 | 0.009 | -0.001
PRPSAP2 (UniProt O60256) | 0.053 | 0.033 | -0.017 | -0.028 | -0.06 | 0.017 | -0.006 | 0.029 | -0.02 | 0.009
PIP4P1 isoform 2 (UniProt Q86T03) | 0.057 | 0.001 | 0.052 | -0.014 | -0.104 | 0.068 | 0.002 | 0.035 | -0.028 | 0.101
PSMD7 (UniProt P51665) | -0.074 | -0.1 | -0.045 | -0.023 | -0.015 | -0.072 | 0.02 | -0.009 | 0.044 | -0.01
PKN2 (UniProt Q16513) | 0.067 | 0.073 | -0.019 | -0.075 | 0.076 | -0.075 | 0.07 | -0.031 | -0.033 | -0.209
PSMD5 (UniProt Q16401) | -0.015 | 0.038 | 0.063 | -0.007 | 0 | 0.027 | -0.001 | -0.012 | 0.014 | -0.004
PRKAA1 isoform 2 (UniProt Q13131) | 0 | 0.026 | 0.084 | 0.045 | 0.018 | 0.013 | 0.012 | -0.051 | -0.034 | 0.012
PRPF38A (UniProt Q8NAV1) | -0.032 | 0.035 | -0.01 | 0.049 | 0 | -0.046 | 0 | -0.08 | 0.008 | 0.018
PRPF40A (UniProt O75400) | 0.082 | 0.083 | -0.087 | 0.012 | 0.032 | 0.007 | -0.037 | -0.135 | -0.129 | -0.124
PML (UniProt P29590) | 0.045 | -0.073 | 0.015 | -0.022 | -0.043 | 0.071 | 0.033 | 0.007 | 0.002 | -0.005
PPIL4 (UniProt Q8WUA2) | 0.011 | 0.056 | -0.049 | 0.043 | -0.023 | 0 | 0.04 | -0.009 | -0.06 | -0.044
PIK3C3 (UniProt Q8NEB9) | -0.005 | -0.004 | -0.157 | -0.005 | 0.011 | 0.087 | -0.007 | 0.048 | -0.024 | 0.06
PCGF2 (UniProt P35227) | 0.11 | 0.037 | 0.001 | -0.013 | 0.177 | -0.023 | 0.053 | -0.002 | -0.057 | -0.061
PDE2A (UniProt O00408) | -0.055 | -0.521 (active) | -0.011 | -0.034 | 0.161 | -0.099 | 0.137 | 0.113 | -0.077 | 0.184
PYGB (UniProt P11216) | -0.047 | -0.022 | -0.003 | 0.087 | 0.11 | 0.008 | -0.011 | 0.039 | 0.009 | -0.028
PTPN12 (UniProt Q05209) | 0.005 | -0.007 | -0.011 | 0.004 | 0.022 | 0.101 | -0.021 | -0.036 | -0.039 | -0.05
QKI (UniProt Q96PU8) | -0.011 | 0.051 | -0.008 | 0.003 | 0.028 | 0.007 | -0.002 | -0.032 | -0.025 | -0.007
PEX13 (UniProt Q92968) | 0.026 | 0.03 | 0.026 | 0.009 | 0.048 | 0.073 | -0.01 | 0.005 | 0.038 | 0.036
PLIN2 (UniProt Q99541) | 0.033 | 0.028 | 0.043 | -0.038 | 0.023 | 0.101 | 0 | -0.089 | 0.028 | -0.068
PC (UniProt P11498) | -0.037 | 0.101 | 0.117 | 0.056 | 0.047 | -0.042 | 0.042 | 0.031 | -0.022 | 0.012
POLR2E (UniProt P19388) | 0.022 | 0.021 | 0.038 | 0.057 | -0.054 | 0.007 | 0.013 | -0.02 | -0.01 | 0.011
PTPA (UniProt A6PVN8) | -0.061 | 0.21 | -0.107 | 0.367 | 0.088 | 0.031 | 0.063 | 0.065 | 0.01 | 0.031
POMK (UniProt Q9H5K3) | -0.091 | -0.007 | 0.019 | 0.005 | -0.01 | 0.071 | 0.005 | -0.019 | 0.006 | 0.005
PCTP (UniProt Q9UKL6) | 0.035 | -0.04 | 0.065 | 0.046 | 0.057 | 0.076 | 0.012 | 0.002 | 0.049 | -0.035
PCYT1A (UniProt P49585) | -0.014 | 0.125 | -0.03 | -0.001 | 0.019 | 0.054 | -0.09 | -0.033 | -0.043 | -0.009
PHKA1 (UniProt P46020) | -0.028 | -0.101 | -0.051 | 0.003 | 0.057 | 0.024 | 0.152 | -0.095 | -0.105 | -0.026
POMP (UniProt Q9Y244) | 0.003 | -0.018 | 0.373 (active) | 0.015 | -0.073 | 0.086 | -0.018 | 0.003 | 0.061 | -0.034
PDE4DIP isoform 4 (UniProt Q5VU43) | 0.027 | -0.002 | 0.186 | 0.01 | 0.089 | -0.043 | -0.059 | -0.02 | -0.037 | -0.061
